# Experimental data: PubChem BioAssay (Tox21)
# Several values for one entry are separate records, joined by “and”; a condition that tells them apart may be missing. Equal entries are not always repeated. Inconclusive results are not listed. Entries that show only a call come without a potency. Values without a mark were called inactive. Activity calls are given as the source filed them. The call rests on the fitted dose curve; in most records, active means well fitted curve in the direction sought with a large enough effect in the repeat runs; inconclusive means weak or mixed curves; inactive means no such curve, though single readings can be large; an effect the other way counts as inactive or inconclusive.
# Tests used:
# [1] = molecular target: Cytochrome P450 2C19 (Homo sapiens) (UniProt P33261); experiment: Cytochrome P450 Family 2 Subfamily C Member 19 (CYP2C19) small molecule antagonists: luciferase reporter qHTS assay (AID 1671197); further: nearly all actives have a fitted effect of over 65% in size; on activity change, negative = inhibition: series mostly up to about 120 µM
# Method in brief: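 Enzyme-substrate mix with proluciferin substrate (P450-Glo CYP2C19 system) preincubated with compounds 10 min at room temperature; NADPH regeneration solution added, 37C for 1 h; detection reagent stops reaction, luminescence read after 20 min. Ketoconazole positive control.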
# [2] = molecular target: Cytochrome P450 2C9 (Homo sapiens) (UniProt P11712); experiment: Cytochrome P450 Family 2 Subfamily C Member 9 (CYP2C9) small molecule antagonists: luciferase reporter qHTS assay (AID 1671198); further: nearly all actives have a fitted effect of over 50% in size; on activity change, negative = inhibition: series mostly up to about 120 µM
# Method in brief: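 CYP2C9 activity was measured with a P450-Glo proluciferin substrate. Enzyme–substrate mix was held with compound for 10 min at room temperature, then NADPH regeneration solution was added for 1 h at 37C. Luciferin product was read as luminescence.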
# [3] = molecular target: Cytochrome P450 1A2 (Homo sapiens) (UniProt P05177); experiment: Cytochrome P450 Family 1 Subfamily A Member 2 (CYP1A2) small molecule antagonists: luciferase reporter qHTS assay (AID 1671199); further: nearly all actives have a fitted effect of over 50% in size; on activity change, negative = inhibition: series mostly up to about 120 µM
# Method in brief: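 Steps: enzyme-substrate mix dispensed; test compounds and furafylline control pinned in; 10 min room temperature; NADPH regeneration solution added, 1 h; reaction stopped with luciferin detection reagent; luminescence read after 20 min.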
# [4] = molecular target: Voltage-gated inwardly rectifying potassium channel KCNH2 (Homo sapiens) (UniProt Q12809); experiment: Human Ether-a-go-go-Related Gene (hERG) channel small molecule antagonists: fluorescence cell-based qHTS assay (AID 1671200); further: nearly all actives have a fitted effect of over 50% in size;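 on activity change, negative = inhibition: hERG-expressing U2OS cells given a thallium stimulus after FluxOR II dye loading; series mostly up to about 77 µM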
# Method in brief: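 Thallium served as the potassium surrogate; its influx into dye-loaded U2OS cells carrying the channel was measured by fluorescence over 2 min.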
# [5] = molecular target: Cytochrome P450 3A4 (Homo sapiens) (UniProt P08684); experiment: Cytochrome P450 Family 3 Subfamily A Member 4 (CYP3A4) small molecule antagonists: luciferase reporter qHTS assay (AID 1671201); further: nearly all actives have a fitted effect of over 50% in size; on activity change, negative = inhibition: series mostly up to about 120 µM
# Method in brief: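 Relative luminescence units after 20 min with luciferin detection reagent served as read-out. Beforehand, CYP3A4 turned over a proluciferin substrate for 1 h at room temperature with NADPH regeneration, following 10 min compound preincubation.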
# Potency means the concentration at half of the fitted maximal effect.
# Cytochrome P450 2C19 (Homo sapiens), sequence (P33261 whole entry, looked up): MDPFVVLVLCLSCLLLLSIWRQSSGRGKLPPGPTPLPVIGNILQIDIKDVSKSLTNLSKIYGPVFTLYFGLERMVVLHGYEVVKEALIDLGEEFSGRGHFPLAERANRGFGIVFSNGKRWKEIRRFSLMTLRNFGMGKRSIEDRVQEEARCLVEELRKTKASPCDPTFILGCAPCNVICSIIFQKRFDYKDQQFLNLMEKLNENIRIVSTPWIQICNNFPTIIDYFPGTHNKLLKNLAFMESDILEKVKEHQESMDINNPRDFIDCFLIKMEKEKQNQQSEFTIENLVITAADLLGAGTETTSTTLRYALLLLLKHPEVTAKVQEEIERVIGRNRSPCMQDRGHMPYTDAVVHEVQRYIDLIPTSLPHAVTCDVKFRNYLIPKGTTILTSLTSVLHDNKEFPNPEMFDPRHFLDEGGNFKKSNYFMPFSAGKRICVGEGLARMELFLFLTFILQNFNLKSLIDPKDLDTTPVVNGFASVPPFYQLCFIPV
# Cytochrome P450 2C9 (Homo sapiens), sequence (P11712 whole entry, looked up): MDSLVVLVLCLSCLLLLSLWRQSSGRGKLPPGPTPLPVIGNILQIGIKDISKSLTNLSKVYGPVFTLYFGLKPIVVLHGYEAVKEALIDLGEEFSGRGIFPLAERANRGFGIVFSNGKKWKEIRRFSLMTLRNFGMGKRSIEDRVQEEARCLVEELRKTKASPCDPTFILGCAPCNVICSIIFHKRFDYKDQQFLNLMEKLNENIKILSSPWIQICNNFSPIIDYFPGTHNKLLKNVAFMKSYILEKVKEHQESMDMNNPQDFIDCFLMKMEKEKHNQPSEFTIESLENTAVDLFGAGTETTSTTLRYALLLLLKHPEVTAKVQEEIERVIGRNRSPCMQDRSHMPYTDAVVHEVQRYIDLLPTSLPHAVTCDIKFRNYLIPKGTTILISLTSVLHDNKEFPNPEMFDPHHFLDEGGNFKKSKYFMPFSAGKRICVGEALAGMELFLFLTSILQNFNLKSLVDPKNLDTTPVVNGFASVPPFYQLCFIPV
# Cytochrome P450 3A4 (Homo sapiens), sequence (P08684 whole entry, looked up): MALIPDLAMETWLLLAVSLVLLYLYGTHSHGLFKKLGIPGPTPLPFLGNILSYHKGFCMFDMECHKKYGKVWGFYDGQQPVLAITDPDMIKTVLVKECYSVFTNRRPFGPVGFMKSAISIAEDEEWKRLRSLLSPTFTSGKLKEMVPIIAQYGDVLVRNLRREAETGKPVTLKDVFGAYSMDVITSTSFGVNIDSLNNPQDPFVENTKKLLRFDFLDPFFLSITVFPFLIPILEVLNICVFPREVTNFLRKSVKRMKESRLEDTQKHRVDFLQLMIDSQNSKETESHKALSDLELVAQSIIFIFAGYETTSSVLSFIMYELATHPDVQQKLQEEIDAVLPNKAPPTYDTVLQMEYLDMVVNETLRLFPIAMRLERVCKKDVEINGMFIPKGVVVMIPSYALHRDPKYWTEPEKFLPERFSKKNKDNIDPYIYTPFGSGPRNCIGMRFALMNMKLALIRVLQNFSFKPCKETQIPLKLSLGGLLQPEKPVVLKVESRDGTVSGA
# Voltage-gated inwardly rectifying potassium channel KCNH2 (Homo sapiens), sequence (Q12809 whole entry, looked up): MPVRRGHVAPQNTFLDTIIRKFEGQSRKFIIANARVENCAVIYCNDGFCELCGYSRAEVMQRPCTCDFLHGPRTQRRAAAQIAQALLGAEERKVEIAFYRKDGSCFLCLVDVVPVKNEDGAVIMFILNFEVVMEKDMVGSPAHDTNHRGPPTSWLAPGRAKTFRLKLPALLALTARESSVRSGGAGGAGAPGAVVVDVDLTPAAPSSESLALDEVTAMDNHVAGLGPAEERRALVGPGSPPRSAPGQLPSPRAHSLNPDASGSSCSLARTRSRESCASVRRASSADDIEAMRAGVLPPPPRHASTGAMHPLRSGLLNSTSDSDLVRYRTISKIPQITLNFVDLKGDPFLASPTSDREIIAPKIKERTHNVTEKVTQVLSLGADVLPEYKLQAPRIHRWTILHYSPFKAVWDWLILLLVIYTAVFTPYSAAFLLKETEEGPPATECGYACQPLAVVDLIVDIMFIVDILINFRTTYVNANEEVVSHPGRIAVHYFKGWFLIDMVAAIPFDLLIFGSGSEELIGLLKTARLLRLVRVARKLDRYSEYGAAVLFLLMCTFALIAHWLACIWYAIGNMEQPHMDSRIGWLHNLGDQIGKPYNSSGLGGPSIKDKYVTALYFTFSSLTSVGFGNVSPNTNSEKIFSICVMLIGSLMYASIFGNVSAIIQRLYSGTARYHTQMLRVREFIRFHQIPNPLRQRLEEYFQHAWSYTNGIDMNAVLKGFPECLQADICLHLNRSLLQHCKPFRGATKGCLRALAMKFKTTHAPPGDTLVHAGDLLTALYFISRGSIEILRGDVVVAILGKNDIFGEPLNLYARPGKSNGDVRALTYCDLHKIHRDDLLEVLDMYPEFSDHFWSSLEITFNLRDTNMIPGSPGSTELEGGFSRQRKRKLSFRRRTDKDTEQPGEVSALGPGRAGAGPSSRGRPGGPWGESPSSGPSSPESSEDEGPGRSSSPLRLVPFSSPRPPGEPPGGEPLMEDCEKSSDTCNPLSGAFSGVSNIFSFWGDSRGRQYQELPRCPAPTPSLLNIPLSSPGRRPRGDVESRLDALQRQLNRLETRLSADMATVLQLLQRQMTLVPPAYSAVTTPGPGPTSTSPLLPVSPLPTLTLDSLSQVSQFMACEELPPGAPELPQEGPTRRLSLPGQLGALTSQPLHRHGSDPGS
# Cytochrome P450 1A2 (Homo sapiens), sequence (P05177 whole entry, looked up): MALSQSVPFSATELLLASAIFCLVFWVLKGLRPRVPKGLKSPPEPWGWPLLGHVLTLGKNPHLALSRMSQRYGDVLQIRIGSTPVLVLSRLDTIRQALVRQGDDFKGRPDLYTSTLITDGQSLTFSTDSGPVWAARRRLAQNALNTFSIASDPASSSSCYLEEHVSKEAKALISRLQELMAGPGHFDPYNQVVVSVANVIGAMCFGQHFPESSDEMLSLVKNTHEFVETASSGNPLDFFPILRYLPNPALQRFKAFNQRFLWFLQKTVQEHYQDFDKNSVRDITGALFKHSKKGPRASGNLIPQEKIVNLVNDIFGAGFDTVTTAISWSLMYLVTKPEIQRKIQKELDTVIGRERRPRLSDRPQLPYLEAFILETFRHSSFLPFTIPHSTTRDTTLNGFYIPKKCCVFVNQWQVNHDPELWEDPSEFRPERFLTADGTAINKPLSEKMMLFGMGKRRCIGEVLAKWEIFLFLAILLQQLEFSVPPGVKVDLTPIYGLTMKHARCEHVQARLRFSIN
compound,measurement,setting,value
CCn1cc(C(=O)O)c(=O)c2cc(F)c(N3CCNCC3)nc21,Potency,[1],inactive
same,Potency,[2],inactive
same,Potency,[3],inactive
same,Potency,[4],inactive
same,Potency,[5],inactive
C=CC(C)(C)CC(=O)OC,Potency,[1],35.7 µM (active)
same,Potency,[2],35.7 µM (active)
same,Potency,[3],20.1 µM (active)
same,Potency,[4],inactive
same,Potency,[5],63.5 µM (active)
CC(CCc1ccc2c(c1)OCO2)NN (stereo not drawn),Potency,[1],38.9 µM (active)
same,Potency,[2],15.5 µM (active)
same,Potency,[3],1.44 µM (active)
same,Potency,[4],inactive
CO[C@H]1O[C@H](CO)[C@@H](O)[C@H](O)[C@H]1O,Potency,[1],inactive
same,Potency,[2],inactive
same,Potency,[3],inactive
same,Potency,[4],inactive
same,Potency,[5],inactive
Cc1oncc1C(=O)Nc1ccc(C(F)(F)F)cc1,Potency,[1],8.94 µM (active) and 8.71 µM (active)
same,Potency,[2],25.2 µM (active) and 15.5 µM (active)
same,Potency,[3],1.59 µM (active) and 911 nM (active)
same,Potency,[4],inactive
CCC(Cc1ccccc1)(C(=O)c1ccc(N2CCOCC2)cc1)N(C)C (stereo not drawn),Potency,[1],39.9 µM (active)
same,Potency,[2],35.6 µM (active)
same,Potency,[3],inactive
same,Potency,[4],13.8 µM (active)
CCCCC(=O)O[C@]1(C(=O)CO)[C@@H](C)C[C@H]2[C@@H]3CCC4=CC(=O)C=C[C@]4(C)[C@@]3(F)[C@@H](O)C[C@@]21C,Potency,[1],79.6 µM (active)
same,Potency,[2],35.6 µM (active)
same,Potency,[3],inactive
same,Potency,[4],inactive
CCCCC1C(=O)N(c2ccccc2)N(c2ccc(O)cc2)C1=O (stereo not drawn),Potency,[1],17.4 µM (active)
same,Potency,[2],9.77 µM (active)
same,Potency,[3],inactive
same,Potency,[4],inactive
COC(=O)c1cc(S(N)(=O)=O)ccc1OC,Potency,[1],inactive
same,Potency,[2],inactive
same,Potency,[3],inactive
COc1cc2ncnc(Nc3ccc(F)c(Cl)c3)c2cc1OCCCN1CCOCC1,Potency,[1],38.9 µM (active)
same,Potency,[2],inactive
same,Potency,[3],inactive
same,Potency,[4],inactive
CC(=O)CC(c1ccc([N+](=O)[O-])cc1)c1c(O)c2ccccc2oc1=O (stereo not drawn),Potency,[1],8.71 µM (active)
same,Potency,[2],2.45 µM (active)
same,Potency,[3],inactive
same,Potency,[4],inactive
same,Potency,[5],inactive
COCc1c(C(C)C)nc(C(C)C)c(/C=C/[C@@H](O)C[C@@H](O)CC(=O)O)c1-c1ccc(F)cc1,Potency,[1],inactive
same,Potency,[2],35.2 µM (active)
same,Potency,[3],30.9 µM (active)
same,Potency,[4],inactive
CNCCCC1c2ccccc2C=Cc2ccccc21,Potency,[1],inactive
same,Potency,[2],inactive
same,Potency,[3],inactive
O=C(CCC1CCN(Cc2ccccc2)CC1)c1ccc2c(c1)NCCCC2,Potency,[1],inactive
same,Potency,[2],inactive
same,Potency,[3],inactive
same,Potency,[4],4.77 µM (active)
same,Potency,[5],inactive
CCC(=O)Oc1ccc(/C(CC)=C(\CC)c2ccc(OC(=O)CC)cc2)cc1,Potency,[1],inactive
same,Potency,[2],inactive
same,Potency,[3],inactive
same,Potency,[4],inactive
same,Potency,[5],inactive
Nc1nc(Cl)nc2c1ncn2[C@@H]1O[C@H](CO)[C@@H](O)[C@@H]1F,Potency,[1],inactive
same,Potency,[2],inactive
same,Potency,[3],inactive
same,Potency,[4],inactive
same,Potency,[5],inactive
CCOC(=N)CC(=O)OCC,Potency,[1],inactive
same,Potency,[2],inactive
same,Potency,[3],39.9 µM (active)
same,Potency,[4],inactive
same,Potency,[5],inactive
CC1=NN(c2ccc(C(=O)O)cc2)C(=O)C1,Potency,[1],20 µM (active)
same,Potency,[2],inactive
same,Potency,[3],inactive
same,Potency,[4],inactive
same,Potency,[5],inactive
O=C(c1ccc(O)cc1)c1ccc(Cl)cc1,Potency,[1],18.2 µM (active)
same,Potency,[2],25.7 µM (active)
same,Potency,[3],18.2 µM (active)
same,Potency,[4],inactive
CC(C)c1nnc2ccc(-c3ocnc3-c3cc(F)ccc3F)cn12,Potency,[1],56.4 µM (active)
same,Potency,[2],5.64 µM (active)
same,Potency,[3],35.6 µM (active)
same,Potency,[4],inactive
same,Potency,[5],inactive
O=C(CCCN1CCN(c2ccc(F)cc2)CC1)NC1c2ccccc2CSc2ccccc21 (stereo not drawn),Potency,[1],4.36 µM (active)
same,Potency,[2],6.92 µM (active)
same,Potency,[3],inactive
same,Potency,[4],1.9 µM (active)
O=C(CCCN1CCC(O)(c2ccc(Br)cc2)CC1)c1ccc(F)cc1,Potency,[1],inactive
same,Potency,[2],inactive
same,Potency,[3],inactive
same,Potency,[4],0.239 µM (active)
same,Potency,[5],inactive
CCOC(=O)/C=C/C(=O)O,Potency,[1],inactive
same,Potency,[2],inactive
same,Potency,[3],inactive
same,Potency,[4],inactive
same,Potency,[5],inactive
CC1CC(=O)NN=C1c1ccc(NCC(C)(C)NCC(O)COc2cc(Cl)ccc2C#N)cc1 (stereo not drawn),Potency,[1],13.8 µM (active)
same,Potency,[2],12.3 µM (active)
same,Potency,[3],inactive
COc1ccccc1N=Nc1c(S(=O)(=O)O)cc2cc(S(=O)(=O)O)cc(NC(C)=O)c2c1O,Potency,[1],29.8 µM (active)
same,Potency,[2],33.5 µM (active)
same,Potency,[3],33.5 µM (active)
same,Potency,[4],inactive
same,Potency,[5],33.5 µM (active)
CCOC(=O)OCC,Potency,[1],inactive
same,Potency,[2],inactive
same,Potency,[3],41.5 µM (active)
same,Potency,[4],inactive
Nc1ccc(Cl)cc1[N+](=O)[O-],Potency,[1],inactive
same,Potency,[2],inactive
same,Potency,[3],9.93 µM (active)
same,Potency,[4],inactive
Cc1cc(O)c(C(C)C)cc1Cl,Potency,[1],35.6 µM (active) and 24.5 µM (active)
same,Potency,[2],14.2 µM (active) and 15.5 µM (active)
same,Potency,[3],20 µM (active) and 15.5 µM (active)
same,Potency,[4],inactive
same,Potency,[5],inactive
CC#N,Potency,[1],inactive
same,Potency,[2],inactive
same,Potency,[3],inactive
same,Potency,[4],inactive
same,Potency,[5],inactive
CCC(=O)OC/C=C/c1ccccc1,Potency,[1],35.6 µM (active) and 71 µM (active)
same,Potency,[2],39.9 µM (active)
same,Potency,[3],63.3 µM (active)
same,Potency,[4],inactive
same,Potency,[5],inactive
CCC(C(=O)OCCOCCN(CC)CC)c1ccccc1 (stereo not drawn),Potency,[1],inactive
same,Potency,[2],inactive
same,Potency,[3],inactive
same,Potency,[4],inactive
same,Potency,[5],inactive
CC1CN(c2cc3c(cc2F)c(=O)c(C(=O)O)cn3-c2ccc(F)cc2F)CCN1 (stereo not drawn),"activity change, negative = inhibition",[1],31.4% [at 10.5 µM]
same,"activity change, negative = inhibition",[2],2.17% [at 10.5 µM]
same,"activity change, negative = inhibition",[3],1.79% [at 10.5 µM]
same,"activity change, negative = inhibition",[4],3.92% [at 6.97 µM]
same,"activity change, negative = inhibition",[5],4.32% [at 10.5 µM]
